About 83,000 compounds went through this panel and 20% of them were active in at least one assay; those are over-represented in the sample as a whole.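 Method: cells in 96-well plates; compound added at one concentration; 48 h incubation; percent growth measured; values under 10 scored active.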 Unmarked numbers belong to inactive results. The source made the active and inactive calls.

The experiment concerns MDA-MB-468 breast. The experiment can be described thus: NCI-60 one-dose screen, 48 h (100 = growth as untreated, 0 = no growth, -100 = all killed). The settings on record: 10 µM unless noted.
Take `CC(=O)C1Cc2ccccc2C1=O` (stereo not given): the growth was 105%. Take `COc1ccc(-c2c3c(nc4n[nH]c(-c5ccc(Cl)cc5)c24)-c2ccccc2C(=O)C3=O)cc1`: the growth was -9.02% (active). With `COC(=O)Nc1ccc(-c2nc(-c3cccc(OC)c3)c(-c3ccnc(Br)c3)[nH]2)cc1`, the growth was 39.1%. In the case of `Oc1ccc(N=Cc2ccc(OCc3ccccc3)cc2)cc1` it was 97.6%. For the molecule `N#C/C(=C\c1ccc(-c2ccc(Cl)c(Cl)c2)o1)c1nc(-c2ccco2)cs1`, the growth was -38.2% (active). In the case of `CO[C@H](C(=O)N[C@@H](CCCCNC(=O)OCc1ccccc1)C(=O)OC(C)(C)C)[C@@H]1Cc2cc3cc(OC4CC(OC5CC(O)C(O)C(C)O5)C(O)C(C)O4)c(C)c(O)c3c(O)c2C(=O)[C@H]1OC1CC(OC2CC(OC3CC(C)(O)C(O)C(C)O3)C(O)C(C)O2)C(O)C(C)O1` (stereo not given in full) it was -37.5% (active); in that of `O=C1OCc2cccc3cccc1c23`, 104%; in that of `NC1[C@H]2CN(c3cnc(C(=O)Nc4cc(F)cc5cccnc45)cn3)C[C@@H]12` (stereo not given in full), 3.36% (active).

Take `COc1ccc(-c2nc(-c3ccccn3)c(-c3ccccn3)n2CC(C)C)cc1OC1CCCC1`: the growth was -10.7% (active). Regarding `O=c1c2cc(F)cc(Cl)c2sc2c(NCCCNCCO)nc3ccccc3c12`, the growth is 78.2%. For `CS(=O)(=O)Nc1cc(-c2ccc3ncnc(Nc4ccc(OCc5ccccn5)c(Cl)c4)c3c2)cnc1Cl`, the growth was -55.4% (active). In the case of `C=CCOc1cccc(/C=C2\SC(=Nc3ccc(O)cc3)NC2=O)c1` it was -7.52% (active); in that of `COc1ccc(CN(c2ccc(C)cc2)C2OC(=O)c3ccccc32)cc1OC` (stereo not given), 90.2%; in that of `O=C(Nc1ccccc1)c1ccco1`, 103%. On to `c1ccc(Nc2ccc(Nc3nc(-c4ccccc4)nc4ccccc34)cc2)cc1`, for which the growth is 82.3%.

Take `O=C1/C(=C\c2cn(C(=O)c3ccc(Cl)cc3)c3ccccc23)c2ccccc2N1c1c(Cl)cccc1Cl`: the growth was 97.7%. To `CN1CCN(CC#CCn2c3c(c4ccccc42)C[C@]2(C)[C@H]4CC=C5[C@@H]6CC(C)(C)CC[C@]6(C(=O)N6CCOCC6)CC[C@@]5(C)[C@]4(C)CC[C@H]2C3(C)C)CC1` belongs 79.4%. In the case of `CN(C)c1cccc2c(S(=O)(=O)Nc3cccc(-c4csc(NC(=O)CCCCCN5CCN(CCO)CC5)n4)c3)cccc12` it was 79.3%.

With `COc1ccc2c(c1)Nc1ccccc1S2`, the growth is 104%. As to `O=c1cc(CSc2nnc(-c3ccccc3)n2-c2ccc(F)cc2)c2ccc3ccccc3c2o1`, the growth is 93.2%.

For `Cn1cc(-c2noc(-c3cn(C)c4ncc(F)cc34)n2)c2cc(Br)ccc21`, the growth is 61.3%. On to `Fc1ccccc1CSc1ncnc2nc[nH]c12`, for which the growth was 97.6%. Take `CCN(Cc1ccc(Cl)c(Cl)c1)c1ccc2nc(N)nc(N)c2c1C`: the growth is -84.2% (active). In the case of `CCN(CC)C(=O)CC1=C(C)/C(=C/c2[nH]c(-c3ccc[nH]3)cc2OC)N=C1C` it was 29.9%. As to `COc1ccccc1Cn1cc(C#N)c(N)c1C(=O)c1ccc(Br)cc1`, the growth was 72.2%. Turning to `O=C1/C(=C/c2ccc(Cl)cc2)SC(=S)N1CCc1ccc(O)cc1`, the growth is 73.1%. Consider `CCN(CC)c1ccc(/C=N/NC(=O)CSc2nc3ccccc3c(=O)n2CCc2ccc(S(N)(=O)=O)cc2)c(O)c1`, for which the growth was -7.72% (active).

Turning to `Cc1cccc(Cc2cnc(NC(=O)CCc3ccc(C)o3)s2)c1`, the growth was 5% (active). In the case of `Cc1ccc(N(C(=O)CCc2c[nH]c3ccccc23)[C@H](C(=O)Nc2ccc(Cl)cc2)c2cccc([N+](=O)[O-])c2)cc1` it was 91.3%. In the case of `CCOC(=O)Cc1cnc(N/N=C(\C)c2cc3ccccc3o2)s1` it was 99.8%. As for `COc1cc(-c2nn(-c3cccc(NC(=O)CCN4CCN(Cc5ccccc5)CC4)c3)cc2-c2ccncc2)ccc1Cl`, the growth is 1.17% (active). To `c1ccc(-c2cn3ccnc3c(-c3ccc4c(c3)ncn4C3CCCCC3)n2)cc1` belongs 112%; to `O=C(CCN1CCCCC1)c1ccc(Cl)cc1`, 94.3%; to `CN1CCN(c2ccc(Nc3nc(NCCNS(=O)(=O)c4ccc(Cl)cc4)c4sccc4n3)cc2)CC1`, 93%. On to `COc1ccc(/C(C)=C(/c2ccc(OCCCN(C)C)cc2)c2ccc(OC(=O)Cc3ccccc3)cc2)cc1`, for which the growth is 87.2%. As to `CCOC(=O)C(=Cc1cccc(Cl)c1)C(=O)OCC`, the growth is 37.9%. In the case of `CCCCCCCCCCCCCC[n+]1cccc(C(N)=O)c1` it was -59.9% (active). To `CN(C)CCOc1cccc(-c2nc3sccn3c2-c2ccnc(S(C)(=O)=O)n2)c1` belongs 92%; to `C#CCNC(=O)[C@H](Cc1ccccc1)NC(=O)[C@]12CC[C@@H](C(=C)C)[C@@H]1[C@H]1CC[C@@H]3[C@@]4(C)Cc5c([nH]c6ccccc56)C(C)(C)[C@@H]4CC[C@@]3(C)[C@]1(C)CC2`, 97.9%. To `COc1ccc2nc(-c3ccc(-c4noc(-c5cc(OC)c(OC)c(OC)c5)n4)cc3)[nH]c2c1` belongs 68.2%.

Values taken from PubChem BioAssay (NCI).
